Compound activity: PubChem BioAssay, several laboratories
phage Ecoli inh: E. coli growth loss with phage present; inhibition, % at 11.9 µM; growth absorbance; 360,000 compounds, 0.26% hits; in the data active = inhibition above about 11%
AddAB inh: less growth of phage-infected E. coli with AddAB | inhibition, % at 11.9 µM | 330,000 compounds, 0.29% hits | E. coli expressing H. pylori AddAB, absorbance growth; in the data active = inhibition above about 12%;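 note: 0% = vehicle wells of infected cells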
E coli growth-1: reduces bacterial viability in AddAB counter-screen | E. coli V3065 growth, OD600 absorbance, 18 h | inhibition, % at 11.9 µM | 330,000 compounds, 0.27% hits | AID 449728;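 active = inhibition above the campaign's mean inhibition across all tested compounds plus 3 SD, cut at about 9.9% in these data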;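 note: uninfected addAB+ strain grown without phage in ampicillin broth; 0% = DMSO wells and 100% = ciprofloxacin 0.95 µg/ml wells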
Tat transport: blocks Tat-dependent protein export in E. coli | E. coli MC4100 TorA-mCherry Tat export, fluorescence | inhibition, % at 10 µM | 340,000 compounds, 0.036% hits;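 active = mean replicate inhibition at least 50% and at least half of replicates individually reaching 50%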;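 note: exported cargo escapes ClpAP degradation while cytoplasmic cargo is degraded and loses fluorescence; 0% = median of neutral control wells and 100% = median of NaSCN control wells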
E coli growth-2: blocks Escherichia coli growth | OD600, 23 h; active compounds read low | 330,000 compounds, 0.21% hits | OD600 absorbance (no concentration beside the values) | AID 1053175;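 active = OD600 absorbance below the run mean of sample wells minus 3.6 SD, in any replicate, cut at about 0.56 in these data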
AddAB conf: growth loss of T4-infected E. coli expressing H. pylori AddAB, confirmed; 880 compounds, 64% hits; shares compounds with AddAB inh; AID 488942; inhibition, % at 11.9 µM; E. coli V3065 expressing H. pylori AddAB, T4 phage, OD; T4 phage with gene 2 nonsense mutations;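 active = mean inhibition above a set limit taken from the earlier primary screen, cut at about 13% in these data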;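 note: higher means less bacterial growth since AddAB block lets phage replicate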
RecBCD counter: reduces growth of phage-infected RecBCD+ E. coli, AddAB inhibitor counter-screen | shares compounds with AddAB inh | E. coli V66 + mutant T4 phage, OD growth | 880 compounds, 73% hits | inhibition, % at 11.9 µM | AID 488955;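 active = mean inhibition above the mean of solvent-only control wells plus 3 SD, cut at about 4% in these data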;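 note: optical density read after an 18 h incubation at 37 °C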
bact viab count: counter-screen for AddAB inhibitors: inhibitors of bacterial viability; AID 488956; inhibition, % at 11.9 µM; shares compounds with AddAB inh; absorbance (AddAB counterscreen); 880 compounds, 35% hits; in the data active = inhibition above about 25%
* = called active by the depositor; u = inconclusive; x = no result given. Rows were chosen to be rich in hits. Some 0.5% of all compounds tested hit in one or more screens of this group.

SMILES	phage Ecoli inh	AddAB inh	E coli growth-1	Tat transport	E coli growth-2	AddAB conf	RecBCD counter	bact viab count
CN(C)C(=O)C[n+]1ccc(/C=N/O)cc1	2.0	5.0	0.1	1.5	x	x	x	x
O=C(Nc1ccc2oc(-c3ccccc3)nc2c1)c1cc(-n2cnnc2)ccc1Cl	1.2	95.0*	65.1*	0.9	0.694	3.6	-1.2	-2.2
COCCn1c(SCC(=O)NCc2ccc3c(c2)OCO3)nnc1-c1c[nH]c2ccccc12	92.8*	1.0	0.6	-0.9	0.793	x	x	x
Cn1cc(S(=O)(=O)N2CCOCC2)cc1C(=O)Nc1ccc(Cl)cc1	2.1	1.3	-0.3	-1.0	0.722	x	x	x
c1cc(-c2ccoc2)n2ccnc2c1	-1.8	x	x	x	x	x	x	x
O=c1c2ccccc2oc2ccccc12	2.8	x	x	x	x	x	x	x
CCOCCCn1c(SC(C(=O)Nc2cc(C)ccc2C)c2ccccc2)nnc1-c1ccc(Cl)cc1 (stereo unspecified)	1.3	32.7*	67.9*	-3.3	0.778	1.7	-1.4	-2.9
Cn1cccc1C=NNC(=O)Cc1ccc(Br)c2ccccc12	x	x	x	x	0.703	x	x	x
O=C1Nc2ccccc2/C1=C\C(=O)c1ccccc1	0.2	2.2	-2.9	1.6	0.65	x	x	x
Cc1ccccc1-c1nc(CN2CCC(C(=O)O)CC2)c(C)o1	1.4	20.4*	5.6	u	0.705	3.5	0.9	-2.5
CCN1CCN(C(=O)C2CCN(c3nnc(-n4c(C)ccc4C)s3)CC2)CC1	1.2	130.9*	2.1	7.8	0.73	5.4	0.6	-0.5
COc1cc(C=NNC(=O)CCc2c(C)n[nH]c2C)cc(OC)c1OC	x	x	x	x	0.713	x	x	x
C=CCN(c1ccccc1)S(=O)(=O)c1cccc(C(=O)NNC(=O)c2ccccc2O)c1	4.6	12.2*	-0.4	-3.8	0.701	4.7	3.7	4.4
CC1=C(C(=O)OCC2CCCO2)C(c2coc3ccc(C)cc3c2=O)C2=C(CCCC2=O)N1 (stereo unspecified)	3.9	99.3*	91.3*	7.0	0.669	0.0	0.6	-1.0
COc1ccc([N+](=O)[O-])cc1NC(=O)C(C)OC(=O)C1CCC1 (stereo unspecified)	-0.4	97.8*	94.7*	-10.8	0.616	-3.1	-1.6	-4.9
O=C(NN=Cc1ccco1)c1cc(-c2ccccc2)nc2ccccc12	x	x	x	x	0.649	x	x	x
CCN(CC)C(=O)c1ccc(/C=C/c2c[nH]c3ccccc23)[n+](C)c1	0.9	2.1	0.2	-4.9	0.718	x	x	x
O=C(NC(=S)NNC(=O)c1ccccc1O)c1cccs1	9.2	12.8*	6.1	2.8	0.537	22.1*	19.7*	13.4
CN(C)c1ccc(O)c2c1CC1CC3C(N(C)C)C(=O)C(C(N)=O)=C(O)[C@]3(O)C(=O)C1=C2O (stereo partly specified)	x	x	x	x	0.0715*	x	x	x
O=c1[nH]c(/C(=N\O)c2ccccc2)no1	10.3	16.4*	18.2*	-31.5	x	24.5*	4.3*	21.1
CCCCSC(=S)NC1CCS(=O)(=O)C1 (stereo unspecified)	4.0	-2.0	-2.9	-7.9	0.663	x	x	x
Cc1cccc(C=c2sc(=CC(=O)C(C)(C)C)[nH]c2=O)c1	x	x	x	x	0.745	x	x	x
CCN1C(=O)C2C(c3ccc(C)cc3)N3C(=O)N(c4ccc(C)cc4)C(=O)[C@@]3(Cc3ccccc3)C2C1=O (stereo partly specified)	x	x	x	x	0.701	x	x	x
Cc1ccc(C=NNC(=O)CSc2nnc(-c3ccc(Cl)cc3)n2-c2ccc(Cl)cc2)o1	x	x	x	x	0.686	x	x	x
Cc1cc2c(c(=O)o1)C(c1ccc([N+](=O)[O-])o1)C(C#N)=C(N)O2 (stereo unspecified)	6.7	19.0*	14.8*	3.4	0.627	100.3*	8.3*	18.9
CCc1ccc(C(C(=O)NCc2ccccc2)N(C(=O)c2csnn2)C2CC2)cc1 (stereo unspecified)	0.5	98.6*	45.9*	-2.3	0.651	-4.0	-0.2	-1.7
N/C(=N/OC(=O)c1ccc(Cl)cc1)c1ncc([N+](=O)[O-])s1	6.3	18.6*	6.2	-10.1	x	43.5*	0.6	0.8
COc1ccc(-c2nnc3ccc(SCC(=O)N4CCCCC4)nn23)cc1OC	2.2	97.3*	47.7*	1.6	0.74	-1.9	-1.6	-3.8
